Assay outcomes: PubChem BioAssay, National Center for Advancing Translational Sciences (NCATS)
This is a sample that favours compounds with a hit; in the whole collection about 9.2% have one here.
NPC1 prom act: NPC1 promoter activation. Huh7 NPC1 promoter luciferase reporter, 24 h. Potency, µM (highest dose often 9.22 µM), for inactives: at the top dose activation, actives largely listed as activators. 320,000 compounds, 2.4% hits. AID 485313; also: % of control where 0% means no effect; nearly all actives have a fitted effect of over 60% in size
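Luciferase expression driven by the NPC1 promoter was measured in stably transfected Huh7 cells after a 24 h compound incubation, using a luciferase reagent and a luminescence read.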
FLuc modulator: firefly luciferase modulation, counter-screen for miR-21 project. P08659. purified FLuc, Km substrates, luminescence inhibition. Potency, µM (titrated, usually from 57.5 µM), inactives show top-dose activity change, negative = inhibition, actives largely listed as inhibitors. 360,000 compounds, 6.9% hits;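 also: plate controls were vehicle for no effect and reference inhibitor for full effect; nearly all actives have a fitted effect of over 55% in size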
Target sequence (P08659 whole entry, looked up): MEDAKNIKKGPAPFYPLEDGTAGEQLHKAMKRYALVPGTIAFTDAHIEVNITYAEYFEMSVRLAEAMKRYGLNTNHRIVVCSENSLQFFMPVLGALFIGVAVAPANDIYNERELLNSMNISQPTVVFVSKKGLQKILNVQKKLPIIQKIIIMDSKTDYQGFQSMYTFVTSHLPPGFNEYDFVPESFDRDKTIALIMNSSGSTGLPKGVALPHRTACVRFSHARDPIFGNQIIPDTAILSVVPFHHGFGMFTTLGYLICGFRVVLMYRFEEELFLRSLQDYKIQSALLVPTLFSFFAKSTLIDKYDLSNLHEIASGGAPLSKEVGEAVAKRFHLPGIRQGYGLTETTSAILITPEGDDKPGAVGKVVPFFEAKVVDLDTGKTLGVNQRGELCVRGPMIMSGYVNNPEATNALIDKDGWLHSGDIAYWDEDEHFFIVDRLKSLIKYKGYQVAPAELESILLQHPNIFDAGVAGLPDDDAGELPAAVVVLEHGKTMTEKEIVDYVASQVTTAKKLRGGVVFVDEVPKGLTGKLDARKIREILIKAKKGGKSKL
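Biochemical qHTS of compounds, final roughly 60 µM downward over six points, against 10 nM purified firefly luciferase using Km concentrations of substrates (10 uM D-luciferin, 10 uM ATP) in Tris acetate pH 7.5 buffer; luminescence output.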
SMN2 splice up: increases expression of the SMN2 splice variant. Potency, µM (highest dose often 46.1 µM), inactives show at the top dose activity change, positive = activation, hits mostly activators. HEK293 SMN2-luciferase splicing reporter, luminescence, 30-36 h. 210,000 compounds, 2.8% hits; also: % of control where 0% means no effect; nearly all actives have a fitted effect of over 55% in size
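HEK293 cells carry an SMN2 minigene-luciferase reporter in which exon 7 inclusion puts luciferase in frame. Cells were seeded at 2000 cells/well, attached for 10-12 hours, then exposed to compounds for 30-36 hours at 37C before ONE-Glo luminescence.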
Rab9 promoter act: Rab9 promoter activation | Huh7 Rab9 promoter-luciferase reporter, luminescence, 24 h | Potency, µM (top dose mostly 9.22 µM), without a hit: top-dose activation, negative = inhibition, hits mostly activators | 320,000 compounds, 2.8% hits | AID 485297; also: % of control where 0% means no effect; nearly all actives have a fitted effect of over 60% in size
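Steps: seed 1500 Huh7 Rab9-luc cells per well, rest 2 h at 37 °C; add compound in DMSO; incubate 24 h; add luciferase reagent, 10 min ambient; read luminescence.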
ELG1 DNA repair: ELG1-dependent DNA repair inhibition; AID 504467; HEK293T ELG1-luciferase reporter, luminescence, 16 h; DNA damage induced by 5-fluorouridine; Potency, µM (titrated, usually from 46.1 µM), for inactives: top-dose activity change, negative = inhibition, most hits filed as inhibitors; 330,000 compounds, 2.3% hits; also: % is scaled to controls: 0 for no effect and ±100 for the full control effect; nearly all actives have a fitted effect of over 55% in size
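Quantitative HTS, concentration-response format. 2,000 cells/well co-treated with 5-fluorouridine and compound, 16 hr in 5% CO2 at 37 °C; ONE-Glo luminescence read after 30 min.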
ELG1 genotoxic: genotoxicity induction in ELG1-luciferase HEK293T cells. HEK293T ELG1-luciferase reporter, luminescence, 16 h. AID 504466. Potency, µM (titrated, usually from 46 µM), inactives show top-dose activity change, positive = activation, actives largely listed as activators. 330,000 compounds, 1.3% hits; also: % of control where 0% means no effect; nearly all actives have a fitted effect of over 60% in size
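Luminescence read-out: rising ELG1-luciferase signal, reflecting elevated ELG1 protein under genetic stress, flags genotoxic compounds. Cells were treated for 16 hr at 37 °C before ONE-Glo detection.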
* marks the source's active call; other numbers are inactive results; ? = inconclusive; · = no result shown; ! = not active in a repeat; [ ] = dose if it differs, or a comment. Calls follow the shape of the dose curve; as a rule, active = well fitted curve in the direction sought with a large enough effect; inconclusive = small, poorly fitted or top-dose-only effect, or another doubt; inactive = no such curve, though single readings can be large; an effect the other way counts as inactive or inconclusive. Potency is read from the fitted curve at half-maximal effect.

SMILES	NPC1 prom act	FLuc modulator	SMN2 splice up	Rab9 promoter act	ELG1 DNA repair	ELG1 genotoxic
O=C(Nc1ccc(NC(=O)c2cccs2)cn1)c1ccccc1	2.2µM*	5.4µM*	16µM*	1.1µM*	?	?
Cc1ccc(NC(=O)COc2ccccc2[N+](=O)[O-])nc1	3.2µM*	2.1µM*	2.8µM*	0.79µM*	?	0%
COc1ccc(OC)c(NC(=O)C2CCCCC2)c1	-3%	-8%	5%	-10%	2%	1%
CCOC(=O)N/N=C(C)/C=C/c1ccccc1	19%	?	18%	?	?	17%
C=CCn1c(NC(=O)c2ccc(C)cc2)nc2ccccc21	2.8µM*	?	·	?	?	?
CCCOc1cccc(/C=N/NC(=O)c2csc(C)c2C)c1	22%	4.8µM*	-25%	10%	3%	6%
C/C(=N\NC(=O)c1cccc(C)c1)c1ccc(N2CCOCC2)cc1	10%	-10%	-9%	-6%	?	14%
O=C(Nc1nnc(-c2ccco2)o1)c1ccc2ccccc2c1	2%	?	-1%	-4%	?	?
Cn1cnnc1SCC(=O)Nc1ccccc1	0%	-2%	13%	2%	3%	5%
CSc1nc2ccc(NC(=O)NC(=O)c3c(F)cccc3F)cc2s1	?	-19%	·	?	14%	6%
O=C(/C=C/c1ccco1)Nc1ccccc1N1CCCCC1	-2%	1%	-7%	-1%	-23%	-11%
Cc1ccc(-c2nc(CCNC(=O)C(=O)Nc3ccc(C)c(C)c3)cs2)cc1	·	1%	·	·	·	·
Cc1ccc(SCCNC(=O)c2ccc(C)c(S(=O)(=O)Nc3ccccc3C)c2)cc1	-4%	2%	-18%	-8%	2.9µM*	-15%
O/C(=C\c1ccc2ccccc2n1)c1ccc(O)cc1O	1.1µM*	1.5µM*	8.9µM*	2.2µM*	?	2.6µM*
COc1cc(NC(=O)C2=C(N3CCOCC3)/C(=C\c3ccc(Cl)cc3Cl)CC2)cc(OC)c1OC	-3%	2%	14%	-4%	21µM*	-1%
Cc1ccc(-c2cc(C(=O)Nc3c(C)n(C)n(-c4ccccc4)c3=O)c3ccccc3n2)cc1	·	·	·	·	13µM*	-6%
CC1(C)Cc2c(cnn2-c2ccc(F)cc2)C(NC(=O)C2=NNC(=O)CC2)C1 (stereo unspecified)	-2%	?	·	22%	?	12%
CC1=CC(=O)C(C(C)C)=C/C1=C(\c1cc(C(C)C)c(OP(=O)(O)O)cc1C)c1ccccc1C(=O)O	-3%	2%	·	-7%	18µM*	-21%
COc1ccc(S(=O)(=O)N2CCOC2CNC(=O)C(=O)NCCc2ccc(OC)c(OC)c2)cc1C (stereo unspecified)	-2%	0%	-40%	-1%	15µM*	-5%
Cc1nc(NC(=O)c2ccccc2)sc1-c1csc(Nc2ccc(Cl)cc2Cl)n1	0%	9.5µM*	4%	-1%	?	-1%
COc1ccc(NS(=O)(=O)c2ccc(N/N=C(\C)c3ccncc3)c([N+](=O)[O-])c2)cc1	-19%	0%	-53%	-21%	18µM*	1%
Cc1nn(C)cc1CNC(=O)Nc1cccc(Cl)c1	?	?	?	3.5µM*	?	28%
O=C(O)c1cccc(NC(=O)c2cc(NC(=O)c3ccccc3)cc(NC(=O)c3ccccc3)c2)c1	0%	?	·	3%	18%	6%
COc1cccc(NC(=O)CN(C)C(=O)c2ccc(S(=O)(=O)Nc3ccccc3F)cc2)c1	-3%	1%	·	-1%	11%	0%
COc1cc(/C=C2\SC(=Nc3ccc(O)cc3)NC2=O)cc(OC)c1O	-17%	-1%	·	-9%	-27%	?
SMILES	NPC1 prom act	FLuc modulator	SMN2 splice up	Rab9 promoter act	ELG1 DNA repair	ELG1 genotoxic
O=C1/C(=C\c2cccc([N+](=O)[O-])c2O)SC(=S)N1Cc1ccccc1	-6%	-17%	·	-18%	8.2µM*	-9%
CC(=O)Nc1cc(C(=O)c2ccccc2)ccc1N1CCOCC1	1%	2%	-10%	1%	13%	-2%
c1cn2cc(CSC3CCCCC3)nc2s1	3.2µM*	12µM*	14µM*	4µM*	?	2.3µM*
CC(C)Oc1cccc(C(=O)C2CCCN(Cc3cccn3-c3ccccn3)C2)c1 (stereo unspecified)	-2%	-10%	-18%	-11%	?	-11%
Cc1cc(C)c2cc3c(N)c(C(=O)N4CCc5ccccc5C4)sc3nc2c1	10%	0%	12%	-1%	-4%	-1%
CCN(CC)c1ccc(CN(C(=O)c2cc(=O)c3ccccc3o2)C2CCS(=O)(=O)C2)cc1 (stereo unspecified)	·	0%	-6%	·	·	·
CCN(CC)C(=O)c1sc2c(c1C)c(=O)n(-c1ccc(OC)cc1OC)c(=O)n2CC(=O)c1ccc(Cl)cc1	·	-1%	·	·	·	·
Cc1cc(F)ccc1S(=O)(=O)N1CCCOC1CNC(=O)C(=O)NCCc1c[nH]c2ccccc12 (stereo unspecified)	1%	0%	-20%	-2%	18µM*	-10%
COc1ccc(-c2nnc(-c3cccs3)o2)cc1OC	2.8µM*	8.5µM*	154%	3.2µM*	?	14µM*
Cc1c(C(=O)Nn2cnnc2)oc2ccccc12	1%	-1%	?	-3%	-7%	1%
O=C(Nc1nc(-c2cccs2)cs1)c1ccc(S(=O)(=O)N2CCCC2)cc1	0%	-1%	·	-1%	16µM*	-14%
Cc1cc(N=Cc2c(O)n(-c3cccc(Cl)c3)c(=O)c3ccccc23)no1	-9%	2%	5%	-9%	18µM*	0%
CCCCOc1ccc(N=Nc2ccc(N)nc2N)cn1	3.2µM*	13µM*	·	2.5µM*	?	?
COc1cc(S(=O)(=O)Nc2cccc(C)c2)ccc1NC(=O)c1cccnc1	-9%	-3%	-37%	-4%	?	-2%
O=C1/C(=C/c2ccccc2)[C@@H](NC2CCCCC2)c2ccccc21	·	·	-9%[9.22 µM]	·	·	·
CSc1cccc(NS(=O)(=O)c2cccs2)c1	1%	2%	13%	1%	5%	-4%
COCCNc1nnc(SCC(=O)Nc2cc(-c3ccccc3)nn2-c2ccccc2)s1	-2%	?	23%	-1%	21µM*	-4%
COc1ccc(OCCC(=O)N2CCN(C)CC2)cc1	-5%	-3%	·	-5%	1%	2%
O=C(Nc1cccc2nsnc12)c1cccs1	?	13µM*!	71%	3.2µM*!	?	?
CC(C)Nc1oc(-c2cccc3ccccc23)nc1C#N	0%	12µM*	10%	?	?	?
Cc1nn(C(C)C(=O)NC2CCCCC2)c(=O)c2c1sc1ccccc12 (stereo unspecified)	·	9.5µM*	·	·	·	·
COc1ccc(-c2cc3nc4c(c(=O)n3[nH]2)CCC4)cc1	?	4.3µM*	10µM*	2.8µM*	?	?
